According to PubChem BioAssay:
For part of these data: Entries with a potency or affinity are not part of this list. Calls of active or inactive are those of the source. Unless noted, the rule behind the calls is not given here.

Experiments:
[1] = antimalarial activity against Dd2 strain (AID 2302;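 active = growth inhibition above 50% at the single 2 µM test dose, taken to imply half-maximal potency below 2 µM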;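 note: 0% = DMSO untreated growth and 100% = chloroquine plus artemisinin killed control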); settings: P. falciparum Dd2 in RBCs, LDH growth readout, 72 h; at 2 µM; stronger effect = higher value
[2] = HepG2 cytotoxicity, primary screen, cytotoxicity control for P. falciparum antimalarial project, cell-based, ATP luminescence (AID 2303;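 active = inhibition above 50%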;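 note: 0% = DMSO wells and 100% = digitonin-killed cells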); settings: HepG2 viability, 24-48 h, at 10 µM, stronger effect = higher value
[3] = target: L-lactate dehydrogenase (Plasmodium falciparum (isolate CDC / Honduras)) (UniProt Q27743); experiment: PfLDH activity inhibition – cell lysate, 3D7 strain, counter-screen for P. falciparum growth inhibition project (AID 2304);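 note: 0% = vehicle and 100% = reference inhibitor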; settings: P. falciparum 3D7 crude extract, LDH APAD/NBT absorbance; at 2 µM; stronger effect = higher value
Sequence of L-lactate dehydrogenase (Plasmodium falciparum (isolate CDC / Honduras)) (Q27743 whole entry, looked up): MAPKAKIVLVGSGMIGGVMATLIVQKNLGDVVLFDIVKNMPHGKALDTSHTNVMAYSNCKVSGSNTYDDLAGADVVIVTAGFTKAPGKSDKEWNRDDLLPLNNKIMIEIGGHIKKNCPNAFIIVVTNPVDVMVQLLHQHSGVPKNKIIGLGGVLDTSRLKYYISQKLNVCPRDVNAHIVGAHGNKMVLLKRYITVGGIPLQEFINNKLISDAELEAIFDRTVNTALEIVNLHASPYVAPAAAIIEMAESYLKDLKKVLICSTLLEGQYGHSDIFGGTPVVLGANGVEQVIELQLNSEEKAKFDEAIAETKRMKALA

[4] = inhibition of 3D7 malaria parasite growth – strain 3D7 (AID 2306);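 note: 0% = DMSO wells and 100% = chloroquine plus artemisinin control wells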; settings: P. falciparum 3D7 erythrocytic growth, LDH absorbance, 72 h; at 2 µM; stronger effect = higher value
[5] = target: Calcium-dependent protein kinase 1 (Plasmodium falciparum (isolate 3D7)) (UniProt P62344); experiment: PfCDPK1 kinase inhibitors, biochemical, TCAMS library (AID 1159585; cut-off not given, nearly all actives have IC50 up to about 0.98 µM;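 note: inhibitors leave more ATP so luminescence rises with inhibition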); settings: recombinant PfCDPK1, Kinase-Glo ATP depletion luminescence
Sequence of Calcium-dependent protein kinase 1 (Plasmodium falciparum (isolate 3D7)) (P62344 whole entry, looked up): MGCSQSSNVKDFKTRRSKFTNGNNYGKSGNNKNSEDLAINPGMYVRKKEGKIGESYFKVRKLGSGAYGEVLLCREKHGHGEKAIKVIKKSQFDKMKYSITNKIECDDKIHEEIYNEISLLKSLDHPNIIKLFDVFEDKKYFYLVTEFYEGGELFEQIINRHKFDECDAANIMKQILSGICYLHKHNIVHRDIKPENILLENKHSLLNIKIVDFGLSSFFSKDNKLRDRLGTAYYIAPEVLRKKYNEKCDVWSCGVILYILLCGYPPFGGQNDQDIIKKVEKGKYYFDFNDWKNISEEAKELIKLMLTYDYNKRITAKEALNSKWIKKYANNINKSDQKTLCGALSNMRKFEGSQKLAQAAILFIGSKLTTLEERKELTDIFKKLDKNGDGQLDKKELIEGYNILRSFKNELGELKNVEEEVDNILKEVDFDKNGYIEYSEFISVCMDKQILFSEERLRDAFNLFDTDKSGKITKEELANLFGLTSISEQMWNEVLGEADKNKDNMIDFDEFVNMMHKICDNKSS

[6] = target: Plasmodium falciparum protein kinase 6 (PK6, PF3D7_1337100) (UniProt Q8IDW1); experiment: PfPK6 kinase inhibitors, biochemical, TCAMS library (AID 1159586); settings: recombinant PfPK6, Kinase-Glo ATP depletion luminescence
Sequence of Plasmodium falciparum protein kinase 6 (PK6, PF3D7_1337100) (Q8IDW1 1-305): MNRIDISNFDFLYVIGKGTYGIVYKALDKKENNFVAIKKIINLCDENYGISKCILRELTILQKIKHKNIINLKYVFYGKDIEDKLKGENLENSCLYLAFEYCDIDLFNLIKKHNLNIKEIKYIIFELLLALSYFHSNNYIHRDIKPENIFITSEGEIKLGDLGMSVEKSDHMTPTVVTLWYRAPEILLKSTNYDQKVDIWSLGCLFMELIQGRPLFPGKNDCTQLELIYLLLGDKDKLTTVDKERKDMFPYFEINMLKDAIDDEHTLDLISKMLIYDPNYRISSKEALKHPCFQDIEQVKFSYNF

[7] = target: Protein kinase 7 (PK7), Plasmodium falciparum 3D7 (PF3D7_0213400) (UniProt Q7YTF7); experiment: inhibition of Plasmodium PK7 catalytic activity – biochemical, TCAMS antimalarial set, Kinase-Glo luminescence (AID 1159587); settings: recombinant PfPK7, Kinase-Glo ATP depletion luminescence
Sequence of Protein kinase 7 (PK7), Plasmodium falciparum 3D7 (PF3D7_0213400) (Q7YTF7 1-343): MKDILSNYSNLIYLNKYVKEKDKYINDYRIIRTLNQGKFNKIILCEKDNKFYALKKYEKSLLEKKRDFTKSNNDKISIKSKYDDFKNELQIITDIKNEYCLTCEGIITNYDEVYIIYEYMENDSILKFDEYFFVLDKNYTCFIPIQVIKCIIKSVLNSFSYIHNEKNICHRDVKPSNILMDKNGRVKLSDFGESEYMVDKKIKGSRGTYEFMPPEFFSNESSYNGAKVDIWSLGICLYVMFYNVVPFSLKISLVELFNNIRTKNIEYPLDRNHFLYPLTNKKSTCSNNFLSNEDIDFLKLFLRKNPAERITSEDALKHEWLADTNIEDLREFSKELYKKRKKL

[8] = target: Calcium-dependent protein kinase 4 (Plasmodium falciparum (isolate 3D7)) (UniProt Q8IBS5); experiment: PfCDPK4 kinase inhibitors, biochemical, TCAMS library (AID 1159588; cut-off not given, nearly all actives have IC50 up to about 0.91 µM); settings: recombinant PfCDPK4, Kinase-Glo ATP depletion luminescence
Sequence of Calcium-dependent protein kinase 4 (Plasmodium falciparum (isolate 3D7)) (Q8IBS5 whole entry, looked up): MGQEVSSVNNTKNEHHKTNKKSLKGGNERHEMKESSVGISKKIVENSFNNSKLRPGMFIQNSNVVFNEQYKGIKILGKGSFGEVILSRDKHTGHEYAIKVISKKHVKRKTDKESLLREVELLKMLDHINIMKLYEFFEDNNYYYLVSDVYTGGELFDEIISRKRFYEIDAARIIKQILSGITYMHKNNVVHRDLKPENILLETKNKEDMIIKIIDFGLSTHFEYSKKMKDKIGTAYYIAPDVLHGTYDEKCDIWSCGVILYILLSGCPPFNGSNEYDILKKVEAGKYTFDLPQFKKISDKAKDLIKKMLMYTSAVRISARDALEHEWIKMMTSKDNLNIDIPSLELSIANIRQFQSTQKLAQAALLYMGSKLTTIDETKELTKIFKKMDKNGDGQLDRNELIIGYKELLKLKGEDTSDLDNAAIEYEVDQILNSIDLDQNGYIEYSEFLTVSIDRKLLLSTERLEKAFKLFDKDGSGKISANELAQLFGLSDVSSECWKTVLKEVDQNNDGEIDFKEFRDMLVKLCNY

CCN(CCCN1CCCCC1)c1cc(C)nc(Nc2ccc(C)cc2Br)n1
inactive: growth inhibition [1] 27% | inhibition [2] 49% | inhibition [3] 3% | outcome [5] | outcome [6] | outcome [7] | outcome [8]
active: growth inhibition [4] 95%

CN(C)CCC(O)C=C(c1ccc(Cl)cc1)c1ccc(Cl)cc1 (configuration not stated)
active: growth inhibition [1] 85% | growth inhibition [4] 93%
inactive: inhibition [2] 33% | inhibition [3] 1% | outcome [5] | outcome [6] | outcome [7] | outcome [8]

c1ccn2c(Sc3ncnc4sccc34)ncc2c1
inactive: inhibition [2] -14% | inhibition [3] 2% | outcome [5] | outcome [6] | outcome [7] | outcome [8]
active: growth inhibition [1] 100% | growth inhibition [4] 100%

NC(=O)COc1c(C2CCN(CCN3CCC(CNC(=O)c4ccc(-c5ccc(C(F)(F)F)cc5)cc4)CC3)CC2)ccc2c1CCCC2
inactive: inhibition [2] 32% | inhibition [3] -1% | outcome [5] | outcome [6] | outcome [7] | outcome [8]
active: growth inhibition [1] 68% | growth inhibition [4] 87%

O=S(=O)(c1cccc(C(F)(F)F)c1)N1CCC(CO)(Cc2cccc(C(F)(F)F)c2)CC1
inactive: inhibition [2] 3% | inhibition [3] 0% | outcome [5] | outcome [6] | outcome [7] | outcome [8]
active: growth inhibition [1] 79% | growth inhibition [4] 100%

Cc1cccc2[nH]c(-c3ccc(-c4ccc(CNCCCN5CCCC5=O)cc4)cc3)nc12
inactive: growth inhibition [1] 47% | inhibition [2] 7% | inhibition [3] -5% | outcome [5] | outcome [6] | outcome [7] | outcome [8]
active: growth inhibition [4] 100%

Cc1cc(N[C@@H](Cc2ccccc2)C(=O)NCCOc2ccccc2)nc(Nc2ccccc2)n1
active: growth inhibition [1] 63% | growth inhibition [4] 100%
inactive: inhibition [2] 2% | inhibition [3] -2% | outcome [5] | outcome [6] | outcome [7] | outcome [8]

Fc1ccc2nc(-c3cccc(-c4cccc(CN5CCN(c6cnccn6)CC5)c4)c3)[nH]c2c1
active: growth inhibition [4] 93%
inactive: growth inhibition [1] 35% | inhibition [2] 17% | inhibition [3] -2% | outcome [5] | outcome [6] | outcome [7] | outcome [8]

COc1ccc(NC(=O)Nc2ccc(-c3ccncc3)c(Cl)c2)cc1N1CCN(C)CC1
inactive: inhibition [2] 19% | inhibition [3] 3% | outcome [5] | outcome [6] | outcome [7] | outcome [8]
active: growth inhibition [1] 62% | growth inhibition [4] 98%

Cc1cc(N2CCCC2)nc(Nc2ccc(NC(=O)CC(C)C)cc2)n1
active: growth inhibition [1] 53% | growth inhibition [4] 95%
inactive: inhibition [2] 37% | inhibition [3] -1% | outcome [5] | outcome [6] | outcome [7] | outcome [8]

CC(Nc1cc(-c2ccccn2)nc(-c2ccccn2)n1)c1ccccc1 (configuration not stated)
active: growth inhibition [1] 98% | inhibition [2] 61% | growth inhibition [4] 85%
inactive: inhibition [3] -3% | outcome [5] | outcome [6] | outcome [7] | outcome [8]

CCOc1ccc(-c2nonc2NC(=O)c2ccccc2OC)cc1OCC
active: growth inhibition [1] 99% | growth inhibition [4] 100%
inactive: inhibition [2] 24% | inhibition [3] -3% | outcome [5] | outcome [6] | outcome [7] | outcome [8]

CCOc1ccc(Nc2ccc3nonc3c2S(=O)(=O)Nc2ccc(OCC)cc2)cc1
active: growth inhibition [1] 93% | growth inhibition [4] 100%
inactive: inhibition [2] 6% | inhibition [3] -2% | outcome [5] | outcome [6] | outcome [7] | outcome [8]

Cc1ccc(/C=C/C(=O)N2CCC(CCN3CCC(c4c[nH]c5ccccc45)CC3)CC2)cc1C
active: inhibition [2] 50% | growth inhibition [4] 94%
inactive: growth inhibition [1] 5% | inhibition [3] -2% | outcome [5] | outcome [6] | outcome [7] | outcome [8]

Cc1cc(Nc2cccc(C(F)(F)F)c2)nc2ccc(NC(=O)c3ccc(=O)[nH]c3)cc12
active: growth inhibition [1] 60% | growth inhibition [4] 101%
inactive: inhibition [2] 21% | inhibition [3] 0% | outcome [5] | outcome [6] | outcome [7] | outcome [8]

CN(C)CCNC(=O)c1cccc(-c2cnc3ccc(NCc4ccc(Cl)c(Cl)c4)nn23)c1
active: growth inhibition [1] 53% | growth inhibition [4] 100%
inactive: inhibition [2] 31% | inhibition [3] -2% | outcome [5] | outcome [6] | outcome [7] | outcome [8]

COc1cc(Nc2ccnc3ccc(C(F)(F)F)cc23)ccc1OCCCc1ccccc1
active: growth inhibition [1] 51% | growth inhibition [4] 99%
inactive: inhibition [2] 11% | inhibition [3] -10% | outcome [5] | outcome [6] | outcome [7] | outcome [8]

Fc1cccc(-c2ccc3c(c2)CC(NCc2c[nH]c4cnccc24)C3)c1 (configuration not stated)
inactive: inhibition [2] 24% | inhibition [3] -1% | outcome [5] | outcome [6] | outcome [7] | outcome [8]
active: growth inhibition [1] 68% | growth inhibition [4] 100%

COc1cc(CNC[C@@H](O)[C@H](Cc2ccccc2)NC(=O)c2cc(C3CCCC3)cc(N3CCCCS3(=O)=O)c2)cc(OC)c1
inactive: inhibition [2] 16% | inhibition [3] 4% | outcome [5] | outcome [6] | outcome [7] | outcome [8]
active: growth inhibition [1] 96% | growth inhibition [4] 98%

CCc1cn2c3c(cc(C(=O)N[C@@H](Cc4cccc(Cl)c4)[C@H](O)CNC4CCCCC4)cc13)N(C)S(=O)(=O)CC2
active: growth inhibition [1] 98% | growth inhibition [4] 97%
inactive: inhibition [2] 12% | inhibition [3] 2% | outcome [5] | outcome [6] | outcome [7] | outcome [8]

Nc1nc(N)c2nc(C3CC=CCC3)c(N)nc2n1 (configuration not stated)
active: inhibition [2] 67% | growth inhibition [4] 95%
inactive: growth inhibition [1] 0% | inhibition [3] -5% | outcome [5] | outcome [6] | outcome [7] | outcome [8]

O=C1CCCN1CCCNCc1ccc(-c2ccc(-c3nc4ccc(C(F)(F)F)cc4[nH]3)s2)cc1
active: growth inhibition [1] 96% | growth inhibition [4] 100%
inactive: inhibition [2] 9% | inhibition [3] -4% | outcome [5] | outcome [6] | outcome [7] | outcome [8]

CCSc1ccccc1CON1C(N)=NC(N)=NC1(C)C
active: inhibition [2] 62% | growth inhibition [4] 96%
inactive: growth inhibition [1] 10% | inhibition [3] -3% | outcome [5] | outcome [6] | outcome [7] | outcome [8]

CC(C)C[C@H](NC(=O)c1cc2ccccc2s1)C(=O)N[C@H]1CCN(Cc2ccc(OCCN3CCNCC3)c3ccccc23)C1
inactive: inhibition [2] 43% | inhibition [3] 3% | outcome [5] | outcome [6] | outcome [7] | outcome [8]
active: growth inhibition [1] 96% | growth inhibition [4] 101%

NS(=O)(=O)c1cccc(-c2ccc3c(=O)[nH]cnc3c2)c1
inactive: inhibition [2] 6% | inhibition [3] 4% | outcome [5] | outcome [6] | outcome [7] | outcome [8]
active: growth inhibition [1] 100% | growth inhibition [4] 99%

COc1ccc(-c2cccc(NC(=O)c3cccc(Cl)c3)c2)cc1CN1CCC(O)CC1
inactive: growth inhibition [1] 16% | inhibition [2] 38% | inhibition [3] 5% | outcome [5] | outcome [6] | outcome [7] | outcome [8]
active: growth inhibition [4] 98%

CC(C)Sc1nc(-c2ccccc2)nc2c1COC(C)(C)C2
active: growth inhibition [4] 98%
inactive: growth inhibition [1] 41% | inhibition [2] 2% | inhibition [3] -4% | outcome [5] | outcome [6] | outcome [7] | outcome [8]

CC(C)(Oc1ccc(Cl)cc1)C(=O)NCCC1CCN(CCCCCNC(=O)/C=C/c2ccc(Cl)c(Cl)c2)CC1
inactive: growth inhibition [1] 37% | inhibition [3] -1% | outcome [5] | outcome [6] | outcome [7] | outcome [8]
active: inhibition [2] 73% | growth inhibition [4] 87%

CCc1nc(N)nc(N)c1-c1cccc(Cl)c1
active: inhibition [2] 60% | growth inhibition [4] 94%
inactive: growth inhibition [1] 1% | inhibition [3] 2% | outcome [5] | outcome [6] | outcome [7] | outcome [8]

COc1ccc(NC(=O)[C@H](CC(C)C)Nc2cc(C)nc(NCCc3ccccc3OC)n2)cc1
inactive: inhibition [2] 9% | inhibition [3] -3% | outcome [5] | outcome [6] | outcome [7] | outcome [8]
active: growth inhibition [1] 68% | growth inhibition [4] 99%

CC(C)CNCc1cccc(-c2ccc(CNc3ccc4ncccc4c3)cc2)c1
inactive: growth inhibition [1] 32% | inhibition [2] 13% | inhibition [3] -3% | outcome [5] | outcome [6] | outcome [7] | outcome [8]
active: growth inhibition [4] 94%

CC(C)(C(=O)Nc1ccc(N2CCC3(CCCN(CC4CC4)C3)CC2)c(Cl)c1)c1cccc(C(F)(F)F)c1
active: growth inhibition [4] 92%
inactive: growth inhibition [1] 0% | inhibition [2] 27% | inhibition [3] 4% | outcome [5] | outcome [6] | outcome [7] | outcome [8]

CCCc1cc(Cc2cnc(N)nc2N)cc(CCC)c1OCCCCC(=O)OCC
inactive: growth inhibition [1] -3% | inhibition [2] 1% | inhibition [3] 4% | outcome [5] | outcome [6] | outcome [7] | outcome [8]
active: growth inhibition [4] 93%

Cc1ccc(NC(=O)c2cc(Br)cc(N3CCCN(C)CC3)c2)cc1F
active: growth inhibition [4] 87%
inactive: growth inhibition [1] 1% | inhibition [2] 15% | inhibition [3] -2% | outcome [5] | outcome [6] | outcome [7] | outcome [8]

CC(C)Sc1nc2c(c(=O)n1Cc1ccco1)C1(CCCC1)Cc1ccccc1-2
inactive: growth inhibition [1] 10% | inhibition [2] 8% | inhibition [3] 4% | outcome [5] | outcome [6] | outcome [7] | outcome [8]
active: growth inhibition [4] 98%

O=C(NC1CCN(c2ccnc3cc(Cl)ccc23)C1)c1ccccc1F (configuration not stated)
inactive: inhibition [2] 8% | inhibition [3] 4% | outcome [5] | outcome [6] | outcome [7] | outcome [8]
active: growth inhibition [1] 71% | growth inhibition [4] 101%

CN(C)C(CNc1ncnc2cc(Cl)ccc12)Cc1ccccc1 (configuration not stated)
active: growth inhibition [1] 88% | growth inhibition [4] 96%
inactive: inhibition [2] 13% | inhibition [3] -4% | outcome [5] | outcome [6] | outcome [7] | outcome [8]

CC(=O)Nc1ccc(C(=O)Nc2cccc(-c3cccc(-c4nc5ccc(F)cc5[nH]4)c3)c2)cn1
inactive: inhibition [2] -5% | inhibition [3] 1% | outcome [5] | outcome [6] | outcome [7] | outcome [8]
active: growth inhibition [1] 98% | growth inhibition [4] 99%

COc1cc(CNC[C@@H](O)[C@H](Cc2ccccc2)NC(=O)c2cc(C3CCCC3)cc(N3CCCC3=O)c2)cc(OC)c1
inactive: inhibition [2] 16% | inhibition [3] 6% | outcome [5] | outcome [6] | outcome [7] | outcome [8]
active: growth inhibition [1] 76% | growth inhibition [4] 97%
